An excerpt weighted towards active compounds, which were near 4.6% of everything screened.
D1 agonist: human D1 receptor agonism; AID 504660; 360,000 tested, 1% active; activation, % at 2 µM; P21728; HEK293 T-REx D1 cells, calcium flux, agonist mode; also: 0% is about no effect
Target sequence (P21728 whole entry, looked up): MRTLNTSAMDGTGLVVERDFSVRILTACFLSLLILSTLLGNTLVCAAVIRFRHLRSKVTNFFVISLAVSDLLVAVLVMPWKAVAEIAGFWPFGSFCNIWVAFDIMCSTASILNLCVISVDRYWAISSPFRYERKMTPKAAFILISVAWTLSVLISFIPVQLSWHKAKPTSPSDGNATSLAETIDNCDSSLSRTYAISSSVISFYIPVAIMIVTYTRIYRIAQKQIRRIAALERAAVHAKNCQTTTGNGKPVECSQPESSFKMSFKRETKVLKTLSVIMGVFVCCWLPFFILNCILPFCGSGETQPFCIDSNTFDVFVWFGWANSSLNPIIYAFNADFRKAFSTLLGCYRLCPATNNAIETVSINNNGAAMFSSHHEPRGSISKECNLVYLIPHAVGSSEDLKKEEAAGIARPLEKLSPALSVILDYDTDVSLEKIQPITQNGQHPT
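Inducible HEK293 T-REx D1 cells, force-coupled to calcium signalling, were plated at 4000 cells/well with tetracycline and held overnight at 30 C. After no-wash calcium dye loading, compound-evoked calcium rise over 180 s flagged agonists.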
TRHR ag: TRH receptor (human) agonism; TRHR cells, calcium flux fluo-8, FDSS agonist mode; activation, % at 2 µM; 360,000 tested, 0.18% active; AID 493084; also: 0% is about no effect
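TRHR-expressing cells loaded with fluo-8 calcium dye; 23 nL library compound pin-transferred, kinetic FDSS fluorescence (Ex 480/Em 530) recorded about 180 s for agonist-induced calcium release, before a 10 nM TRH EC20 addition for potentiator mode.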
D1 antag: human D1 dopamine receptor antagonism; P21728; HEK293 TREx D1 cells, calcium flux, dopamine EC80; hits give low values; activity change, negative = inhibition, % at 10 µM; 360,000 tested, 3.2% active; AID 504652; in the data active = activity change below about -30%; also: % is scaled to controls: 0 for no effect and ±100 for the full control effect
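After overnight tetracycline induction at 30 C, force-coupled D1 HEK293 cells took up a no-wash calcium dye at room temperature. Compounds were added and monitored 180 s, and the response to EC80 dopamine was then recorded.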
TRHR enhancer: allosteric enhancers of human TRH receptor; P34981; TRHR cells, fluo-8 calcium fluorescence, EC20 TRH enhancement; enhancement, % at 2 µM; 360,000 tested, 0.66% active; in the data active = enhancement above about 30%; also: 0% is about no effect
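Enhancer read-out: after compound pinning and an initial kinetic agonist-mode read, an EC20 of TRH (10 nM final) was injected and fluo-8 calcium signal (Ex 480/Em 530) followed at 1 s/cycle for 100 cycles in TRHR-expressing cells.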
D1 PAM: human D1 dopamine receptor positive modulation. P21728. HEK293 TREx D1 cells, calcium flux, dopamine EC20 potentiation. potentiation, % at 10 µM. 360,000 tested, 0.036% active; in the data active = potentiation above about 30%; also: 0% is about no effect
Epigenetic reg: regulators of epigenetic silencing causing reporter derepression in mouse cells; murine LDR cells, GFP reporter derepression, 30 h; Potency, µM (highest dose often 53.9 µM), for the others: top-dose GFP activation, hits mostly activators; 280,000 tested, 0.2% active; AID 1865; active = well fitted activation curve with a large enough effect; inconclusive = small, poorly fitted or top-dose-only effect; also: potency is read from the fitted curve at half-maximal effect; % of control where 0% means no effect; nearly all actives have a fitted effect of over 60% in size
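Murine LDR cells carrying a silenced, genomically integrated CMV-driven GFP reporter were exposed to compound for 30 hours at 37 C. After PBS washes, GFP-positive cells (20–120 um objects) were counted by laser-scanning microplate cytometry.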
An asterisk follows results filed as active; ? = inconclusive; · = no result shown. Rule as the data show it, unless noted: active = activation above about 30%; inactive = the rest.

SMILES	D1 agonist	TRHR ag	D1 antag	TRHR enhancer	D1 PAM	Epigenetic reg
C/C(=N\NC(=O)Cc1cccn1C)c1ccc2ccccc2c1	2.5	0.3	-36.3*	5.9	-7.8	-1.0%
Cc1ccc(NC(=O)N(Cc2nc3ccccc3c(=O)[nH]2)Cc2cccs2)cc1	2.1	0.5	-45.9*	7.1	-7.7	0.0%
CCOc1ccccc1N1CC(c2nc3ccccc3n2CCCCOc2ccccc2)CC1=O (centres undefined)	30.6*	0.6	-14.8	-7.0	0.8	-0.6%
COc1cccc(-c2nn(-c3ccccc3)cc2/C=C\C(=O)c2cccs2)c1	33.2*	-0.4	-13.2	1.6	0.9	12.3%
CC1=NN(Cc2ccccc2)C(=O)C1	-1.5	-0.6	-36.5*	3.4	-12.7	-3.0%
CCOC(=O)Cc1nnc(NC(=O)CSc2ccc(Cl)cc2)s1	9.7	0.8	-31.5*	-2.8	-2.0	0.0%
Cc1ccc2c(C)c(C(=O)Nc3c(C)n(C)n(-c4ccccc4)c3=O)oc2c1C	0.4	-0.7	-37.4*	3.2	-6.9	-2.0%
NC(=O)c1c(NC(=O)C2COc3ccccc3O2)sc2c1CCN(Cc1ccccc1)C2 (centres undefined)	104.8*	37.8*	-25.5	0.7	-1.2	?
Cc1ccc2nc(N3C(=O)CNC3=S)sc2c1	5.9	0.2	-7.1	-6.2	-5.5	?
CCCCn1c(=N)n(CC(=O)C(C)(C)C)c2ccccc21	3.2	-0.2	34.8	10.5	-4.4	-1.0%
CCOc1ccc(CNc2nc3nc(C)c(Cc4ccccc4)c(=O)n3[nH]2)cc1	-1.7	-0.1	2.4	-3.9	-0.4	-1.9%
Cc1cccc(C)c1NC(=O)Cn1c(=O)cc(C)c2c(C)nn(-c3cccc(Cl)c3C)c21	0.1	0.2	-2.1	0.9	-3.5	1.1%
O=C(Nc1cccnc1)c1ccc(Oc2ccccc2)cc1	5.2	-0.4	-12.4	34.3*	0.6	0.0%
CC1=C2C(=CO[C@H](C)[C@H]2C)C(=O)C(C(=O)O)=C1O	·	·	·	·	·	0.0%
O=[N+]([O-])c1ccccc1S(=O)(=O)N1CCN(S(=O)(=O)c2ccc3c(c2)OCCO3)CC1	0.6	0.2	-30.6*	-0.1	-3.0	·
COc1ccccc1COC(=O)Nc1c(C)nn(C)c1Cl	9.5	-0.4	-43.4*	-10.5	-7.9	-1.1%
COc1cccc(-c2cn3c(n2)sc2cc(C(=O)NCCc4ccc(OC)c(OC)c4)ccc23)c1	4.2	-0.7	-9.4	5.8	-3.2	0.0%
Clc1ccc(CCNc2ncnc3nc[nH]c23)cc1	19.3	-0.6	-35.5*	4.4	-5.3	-1.0%
CC[C@@H](C(=O)[C@@H](C)[C@@H](O)[C@H](C)CCc1ccc(C)c(O)c1C(=O)O)[C@H]1O[C@](CC)([C@H]2CC[C@](O)(CC)[C@H](C)O2)C[C@@H]1C	207.2*	99.9*	-64.4*	40.2*	4.5	·
COc1ccc(CCN2C(=O)CSC2=Nc2ccc(C(C)C)cc2)cc1OC	5.0	1.1	-43.4*	-0.8	-2.4	0.0%
COc1ccccc1OCCSc1nc2ccc([N+](=O)[O-])cc2s1	2.9	-0.1	-57.1*	-4.9	-13.7	-3.2%
N#Cc1ccc(CSc2nc3c(c(=O)[nH]2)CCCC3)cc1	0.7	0.7	1.5	-0.4	-2.6	-3.9%
O=C(Nc1nnc(-c2ccccc2)o1)Nc1ccc(F)cc1F	2.8	0.9	-31.3*	-0.8	-2.3	0.0%
COc1ccc(C2NCCc3c2[nH]c2ccccc32)cc1COc1ccc(F)cc1 (centres undefined)	77.2*	-0.1	3.8	6.7	-0.3	3.1%
Cc1ccc(CNC(=O)CN(c2ccc(Cl)cc2Cl)S(=O)(=O)c2ccccc2)cc1	2.9	2.4	-4.5	-4.5	-3.4	-1.1%
SMILES	D1 agonist	TRHR ag	D1 antag	TRHR enhancer	D1 PAM	Epigenetic reg
CCOc1ccc(C2C(C(=O)Nc3ccccc3OC)=C(C)Nc3c(C(=O)Nc4cccc(C)c4)cnn32)cc1 (centres undefined)	0.9	-0.2	-27.5	20.2	-5.7	-0.4%
O=C(CN(Cc1ccccc1)C(=O)c1csnn1)NCc1ccccc1	-0.2	-0.6	-66.7*	-0.9	-7.5	-1.6%
O=C(NCCN1CCOCC1)c1ccc(Cl)c(S(=O)(=O)N2CCCCC2)c1	2.7	0.4	-35.6*	-0.2	6.5	·
O=C(CSc1nc(-c2ccccc2)[nH]c1-c1ccccc1)Nc1ccc2c(c1)OCO2	2.9	-0.9	-30.2*	-5.2	-4.9	1.6%
COc1ccc(Nc2ccc(OC)cc2)cc1	2.3	1.0	-10.9	-2.3	3.7	-1.2%
COCCNC(=O)c1cnc2sc(N3CCCCC3)nn2c1=O	0.5	0.8	2.4	-0.2	-1.3	-0.9%
